# Laboratory results: PubChem BioAssay (NCATS)
# Results filed as inconclusive are left out. A call without a number means that no potency is given here. Calls of active or inactive are those of the source. Calls come from the whole dose curve; as a rule, active = well fitted inhibition curve with a large enough effect; inconclusive = small, poorly fitted or top-dose-only effect; inactive = flat fitted curve, though single readings scatter.
# Target: Calcium and integrin-binding protein 1 (Homo sapiens) (UniProt Q99828)
# Experiment: Primary qHTS for Identification of Calcium Integrin Binding Protein 1 (CIB1) Competitor (AID 1508620);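 note: GST tagged CIB1 binding a fluorescein labelled alphaIIb integrin peptide tracer; top concentration of the series differs between compounds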
# Conditions: CIB1-GST / FITC-alphaIIb peptide fluorescence polarization; series mostly up to 114 µM
# Summary of the method: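 Fluorescence polarization competition: CIB1-GST (1 uM final) preincubated with compound 15 min at room temperature, then FITC-labeled alphaIIb peptide (100 nM final) added for another 15 min. Polarization read at Ex 480/Em 540.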
# Calcium and integrin-binding protein 1 (Homo sapiens), sequence (Q99828 whole entry, looked up): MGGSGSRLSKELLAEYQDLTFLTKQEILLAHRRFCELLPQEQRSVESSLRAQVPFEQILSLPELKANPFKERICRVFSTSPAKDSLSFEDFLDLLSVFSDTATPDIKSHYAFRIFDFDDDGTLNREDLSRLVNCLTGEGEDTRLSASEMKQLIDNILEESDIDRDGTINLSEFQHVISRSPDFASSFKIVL
row,SMILES,Potency
1,O=C(Nc1ccc(-n2nc(C(F)(F)F)cc2C(F)(F)F)cc1)c1ccncc1F,inactive
2,O=C(NO)c1ccc(CC(=O)N(CCO)c2ccccc2)cc1,inactive
3,C=CC(=O)N1CCC[C@@H](n2nc(-c3cccc(C(=O)Nc4ccc(C(C)C)c(C)c4)c3)c3c(N)ncnc32)C1,inactive
4,Cc1[nH]c2ccc(F)cc2c1-c1nc2c3cccnc3c3ncccc3c2[nH]1,inactive
5,COc1cccc(-c2cc(F)ccc2C2Cc3nc(N)nc(C)c3C(=O)N2)n1 (stereo not given),inactive
6,Cn1c(CO)c(-c2ccccc2)c2cc([N+](=O)[O-])ccc21,inactive
7,COc1cc2c(cc1NS(=O)(=O)c1ccc(Br)cc1C)n(C)c(=O)n2C,inactive
8,Cc1ccc(C)c(NS(=O)(=O)c2cc(C(=O)Nc3ccccc3-c3ccccc3)ccc2C)c1,inactive
9,COc1cc(O)cc(OC2OC(CO)C(O)C(O)C2O)c1 (stereo not given),inactive
10,NC(=O)CCCSc1nc(N)nc(-c2c(Cl)cc3c4c(cccc24)COC3)n1,inactive
11,COc1c(C(C)C)c(O)c(O)c2c1C(OC)[C@H]1OC(=O)[C@@]23CCCC(C)(C)[C@H]13 (stereo not given in full),inactive
12,CC(C)=CCC/C(C)=C/COCC1OC(n2ccc(=O)[nH]c2=O)C(O)C1O (stereo not given),inactive
13,C[C@@H](NC(=O)[C@H](O)c1cc(F)cc(F)c1)C(=O)N[C@@H]1C(=O)N(C)c2ccccc2-c2ccccc21,inactive
14,CCCOc1ccc(S(=O)(=O)N2CCN(CCO)CC2)cc1-c1nc2c(CCC)cn(CC)c2c(=O)[nH]1,inactive
15,CN1CCN(c2ccc(-c3cccc(CN4CCOCC4)c3)cc2NC(=O)c2c[nH]c(=O)cc2C(F)(F)F)CC1,inactive
16,CC[C@H](C)/C=C(C)/C=C/C1=CC2=C(Cl)C(=O)[C@](C)(O)[C@H](OC(C)=O)[C@H]2CO1,inactive
17,O=C(O)c1cc(N(Cc2ccc(C3CCCCC3)cc2)C(=O)c2ccc(Oc3ccccc3)cc2)ccc1O,inactive
18,O=C(NCCCCCCCCNC(=O)C(Cl)Cl)C(Cl)Cl,inactive

row,SMILES,Potency
1,Cc1cc2c(c(=O)o1)C=C1CC[C@H]([C@H](C)Cn3cnc(=N)c4[nH]cnc43)C[C@@H]1O2,inactive
2,O=C1NC(=O)C(c2cnc3ccccn23)=C1c1cn2c3c(cc(F)cc13)CN(C(=O)N1CCCCC1)CC2,inactive
3,C=CCC1=C[C@]2(OC)[C@H](C)[C@@H](c3ccc4c(c3)OCO4)O[C@]2(OC)CC1=O,inactive
4,CC(=O)O[C@H]1[C@H](O)C[C@@]2(C)C(CC[C@]3(C)C2CC=C2C4CC(C)(C)CC[C@]4(C(=O)O)CC[C@]23C)C1(C)C (stereo not given in full),inactive
5,C/C=C(\C)C(=O)O[C@H]1C[C@](C)(O)[C@H]2CC=C(C)[C@H]2[C@@H]2OC(=O)[C@H](C)[C@H]21,inactive
6,CN(C)C(CCOc1cccc2ccccc12)c1ccccc1 (stereo not given),inactive
7,COc1ccc(N(C(=O)Nc2c(C)cccc2C)c2cc(Nc3ccc(N4CCN(C)CC4)cc3)ncn2)c(OC)c1,inactive
8,CC1(C)CCCC2(C)C1C(=O)C=C(C(=O)O)C2(O)C(=O)O (stereo not given),inactive
9,C=C1/C(=C/C=C2\CCC[C@]3(C)[C@@H]([C@H](C)/C=C/[C@@H](C)C(C)C)CC[C@@H]23)C[C@@H](O)C[C@@H]1O,inactive
10,C[C@H]1CC[C@@]2(OC1)O[C@H]1CC3[C@@H]4CC[C@@H]5C[C@@H](O[C@@H]6O[C@H](CO)[C@@H](O[C@@H]7O[C@@H](C)[C@H](O)[C@@H](O)[C@H]7O)[C@H](O)[C@H]6O[C@@H]6O[C@H](CO)[C@@H](O)[C@H](O)[C@H]6O)CC[C@]5(C)C4CC[C@]3(C)[C@H]1[C@@H]2C (stereo not given in full),inactive
11,C/C=C(\C)C(=O)O[C@H]1C=C(CO)C(=O)[C@H](OC(C)=O)[C@H]1C(C)C,inactive
12,CCCCOC(=O)NS(=O)(=O)c1sc(CC(C)C)cc1-c1ccc(Cn2ccnc2)cc1,inactive
13,CC(C)n1cnc2c(-c3cnc(N)nc3)nc(N3CCOCC3)nc21,inactive
14,C=C(C)C(=O)OC1CC(CO)CCC/C(CO)=C/C2OC(=O)C(=C)C21 (stereo not given),inactive
15,C/C=C(\C)C(=O)OC1C(C)C2(O)C(C=C(CO)CC3(O)C(=O)C(C)=CC32)C2C(C)(C)C12OC(C)=O (stereo not given),inactive
16,CC(=O)C1(C)CCC2C3C=C(C)C4=CC(=O)CCC4(C)C3CCC21C (stereo not given),inactive
17,C[C@@H]1O[C@@H](O[C@H]2CC[C@@]3(C)C(CC[C@]4(C)C3CC=C3[C@@H]5CC(C)(C)CC[C@]5(C(=O)O[C@@H]5O[C@H](CO)[C@@H](O)[C@H](O)[C@H]5O)CC[C@]34C)[C@]2(C)CO)[C@H](O)[C@H](O[C@@H]2O[C@H](CO)[C@@H](O)[C@H](O)[C@H]2O)[C@H]1O (stereo not given in full),inactive
